Results taken from PubChem BioAssay (NCATS).
Results filed as inconclusive are left out. Where a call stands in place of a potency, no number is given. The source made the active and inactive calls. Calls come from the whole dose curve; as a rule, active = well fitted curve in the direction sought with a large enough effect; inconclusive = small, poorly fitted or top-dose-only effect, or another doubt; inactive = no such curve, though single readings can be large; an effect the other way counts as inactive or inconclusive.

biological target: Cytochrome P450 3A4 (Homo sapiens) (UniProt P08684); assay: qHTS Assay for Inhibitors and Substrates of Cytochrome P450 3A4 (AID 884); settings: recombinant CYP3A4, Luciferin-PPXE luminescence; series mostly up to 57.1 µM; note: nearly all actives have a fitted effect of over 50% in size
In short: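 Luminescent readout of luciferin produced by CYP3A4 (20 nM) dealkylation of Luciferin-PPXE, 25 uM (its KM). NADPH-driven reaction ran 60 min at RT after 10 min compound preincubation; data scaled to 57 uM ketoconazole as 100% inhibition.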

Chain of Cytochrome P450 3A4 (Homo sapiens) (P08684 whole entry, looked up): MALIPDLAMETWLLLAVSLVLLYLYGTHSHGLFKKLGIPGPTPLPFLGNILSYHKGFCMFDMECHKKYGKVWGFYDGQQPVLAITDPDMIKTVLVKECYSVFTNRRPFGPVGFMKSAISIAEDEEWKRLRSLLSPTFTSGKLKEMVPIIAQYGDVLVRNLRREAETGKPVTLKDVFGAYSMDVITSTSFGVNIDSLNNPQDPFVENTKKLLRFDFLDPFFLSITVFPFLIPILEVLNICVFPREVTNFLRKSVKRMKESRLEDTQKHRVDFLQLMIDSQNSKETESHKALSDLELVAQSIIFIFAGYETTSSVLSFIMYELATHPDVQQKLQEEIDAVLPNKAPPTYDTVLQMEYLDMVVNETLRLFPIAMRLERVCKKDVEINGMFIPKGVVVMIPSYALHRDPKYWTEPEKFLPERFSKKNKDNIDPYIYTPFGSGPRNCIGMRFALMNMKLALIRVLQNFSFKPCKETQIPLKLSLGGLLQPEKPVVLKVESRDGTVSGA

| SMILES | Potency |
| --- | --- |
| CC1(C)S[C@H]2C(NC(=O)[C@@H](N)c3ccc(O)cc3)C(=O)N2[C@@H]1C(=O)O (some centres not stated) | inactive |
| CN(C)CCc1c[nH]c2ccc(CC3COC(=O)N3)cc12 (configuration not stated) | inactive |
| COC(=O)CCCC[C@@H]1SC[C@@H]2NC(=O)N[C@@H]21 | inactive |
| C=C1CC/C=C(\C)CC[C@@H]2[C@@H]1CC2(C)C | inactive |
| C[C@@]12CCC(=O)C=C1C=CC1C2CC[C@]2(C)C1CC[C@@]21CCC(=O)O1 (some centres not stated) | inactive |
| CC1=C(C2=C(C)C(C(C)C)C3=C(C(=O)C(O)C3O)C2O)C(O)C2=C(C(O)C(O)C2=O)C1C(C)C (configuration not stated) | inactive |
| NC(CCC(=O)N[C@@H](CS)C(=O)NCC(=O)O)C(=O)O (some centres not stated) | inactive |
| CC(C)Oc1ccc2c(=O)cc(-c3ccccc3)oc2c1 | inactive |
| C[C@@H]1O[C@@H](O[C@H]2[C@H](Oc3cc(O)c4c(c3)O[C@H](c3ccc(O)cc3)CC4=O)O[C@H](CO)[C@@H](O)[C@@H]2O)[C@H](O)[C@H](O)[C@H]1O | inactive |
| N[C@H](CO)Cc1cnc[nH]1 | inactive |
| COC1OC2COC(c3ccccc3)OC2C(O)C1O (configuration not stated) | inactive |
| NC(=O)NCCC[C@H](N)C(=O)O | inactive |
| N[C@@H]1C(O)OC(CO)C(O)C1O (some centres not stated) | inactive |
| CC1=CC(=O)[C@@H]2C[C@H]1C2(C)C | inactive |
| CCC1OC(=O)CC(O)C(C)[C@@H](O[C@@H]2OC(C)[C@H](O[C@@H]3C[C@@](C)(O)C(O)C(C)O3)C(N(C)C)C2O)[C@H](CC=O)CC(C)C(=O)/C=C/C(C)=C/[C@@H]1COC1OC(C)C(O)C(OC)[C@@H]1OC (some centres not stated) | inactive |
| COC1OC(CO)C(OC2OC(C(=O)O)C(OC3OC(COS(=O)(=O)O)C(OC4OC(C(=O)O)C(OC5OC(CO)C(OC6OC(C(=O)O)C(OC7OC(COS(=O)(=O)O)C(OC8OC(C(=O)O)=C[C@H](O)C8OS(=O)(=O)O)C(O)C7NC(C)=O)[C@@H](O)C6O)C(O)C5NC(C)=O)[C@@H](O)C4O)C(O)C3NC(C)=O)[C@@H](O)C2O)C(O)C1NC(C)=O (some centres not stated) | inactive |
| CC(C)CCCC(C)C1CCC2C3CC=C4CC(O)CCC4(C)C3CCC12C (configuration not stated) | inactive |
| O=c1[nH]c(=O)n([C@@H]2O[C@H](CO)[C@@H](O)[C@H]2O)cc1F | inactive |
| O=c1ccn([C@H]2C[C@H](O)[C@@H](CO)O2)c(=O)[nH]1 | inactive |
| O=C(O)C1(O)C[C@H](O)C(O)[C@@H](O)C1 (some centres not stated) | inactive |
| CC1C2CCC3C4CC=C5CC(N(C)C)CC[C@@]5(C)C4CC[C@@]32CN1C (some centres not stated) | inactive |
| O=c1[nH]c(=O)n([C@@H]2O[C@H](CO)[C@@H](O)[C@H]2O)cc1Br | inactive |
| COC1CC(O[C@H]2/C(C)=C/CC3CC(C[C@]4(CCC(C)C(C5CCCCC5)O4)O3)OC(=O)[C@H]3C=C(C)/C(=N/O)C4OC/C(=C\C=C\[C@@H]2C)[C@@]43O)OC(C)C1O (some centres not stated) | inactive |
| CCC(C)C(=O)OC1CC(O)C=C2C=CC(C)C(CCC(O)CC(O)CC(=O)O)C21 (configuration not stated) | inactive |
| OCC1OC(n2cnc3c(=S)nc[nH]c32)C(O)C1O (configuration not stated) | inactive |

biological target: Cytochrome P450 3A4 (Homo sapiens) (UniProt P08684); assay: qHTS Assay for Activators of Cytochrome P450 3A4 (AID 885); settings: recombinant CYP3A4, Luciferin-PPXE luminescence, 60 min; series mostly up to 57.1 µM; note: nearly all actives have a fitted effect of over 65% in size; note: potency is the fitted concentration of half-maximal effect
In short: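 Human CYP3A4 dealkylates Luciferin-PPXE to luciferin, which luciferase detection converts to light. Substrate was at its KM (25uM), buffer 200mM KPO4, reaction 60 min at RT.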

| SMILES | Potency |
| --- | --- |
| C[C@@]12CCC(=O)C=C1C=CC1C2CC[C@]2(C)C1CC[C@@]21CCC(=O)O1 (some centres not stated) | 15.8 µM (active) |
| CC(=O)O[C@@]1(C(C)=O)CCC2C3CC(C)C4=CC(=O)CC[C@@]4(C)C3CC[C@]21C (some centres not stated) | inactive |
| C=Cc1c(C)/c2[n-]/c1=C\c1[n-]c(c(CC)c1C)/C=c1\[n-]c3c(c1C)C(=O)C(C(=O)[O-])C=3c1[n-]c(c(C)c1CCC(=O)[O-])\C=2.[Cu].[Na+].[Na+] (configuration not stated) | inactive |
| CCC(=O)O[C@@]1(C(=O)CCl)C(C)CC2C3CCC4=CC(=O)C=C[C@@]4(C)[C@]3(F)C(O)C[C@]21C (some centres not stated) | inactive |
| CCC1OC(=O)C(C)[C@@H](O[C@H]2C[C@@](C)(OC)C(O)C(C)O2)C(C)[C@@H](O[C@@H]2OC(C)CC(N(C)C)C2O)[C@@](C)(O)CC(C)C(=O)[C@@H](C)C(O)[C@]1(C)O (some centres not stated) | inactive |

system: not listed separately; assay: Confirmation and Secondary Assay for Modulators of Hemoglobin Beta Chain Splicing at IVS2 654 locus (AID 910); settings: HeLa EGFP-654 splicing reporter, GFP fluorescence, 48 h; series mostly up to 46.1 µM;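 note: per-well total GFP intensity by laser scanning cytometry after 2-day treatment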;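 note: potency is the fitted concentration of half-maximal effect; potency of activators that raise GFP signal by restoring correct splicing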
In short: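 HeLa cells stably carrying EGFP interrupted by mutant beta-globin IVS2-654 intron (CMV-driven) were treated with compound for 2 days at 37C; corrected splicing was scored as total peak GFP intensity per well (488 nm excitation, 500-520 nm emission).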

| SMILES | Potency |
| --- | --- |
| CC1(C)S[C@H]2C(NC(=O)[C@@H](N)c3ccc(O)cc3)C(=O)N2[C@@H]1C(=O)O (some centres not stated) | inactive |
| CN(C)CCc1c[nH]c2ccc(CC3COC(=O)N3)cc12 (configuration not stated) | inactive |
| C[C@@]12CCC(=O)C=C1C=CC1C2CC[C@]2(C)C1CC[C@@]21CCC(=O)O1 (some centres not stated) | inactive |
| NC(CCC(=O)N[C@@H](CS)C(=O)NCC(=O)O)C(=O)O (some centres not stated) | inactive |
| CC(C)Oc1ccc2c(=O)cc(-c3ccccc3)oc2c1 | inactive |
| CCCCCCCCCc1ccc(OCCOCCOCCOCCOCCOCCOCCOCCOCCO)cc1 | inactive |
| CC(=O)O[C@@]1(C(C)=O)CCC2C3CC(C)C4=CC(=O)CC[C@@]4(C)C3CC[C@]21C (some centres not stated) | inactive |
| N[C@@H]1C(O)OC(CO)C(O)C1O (some centres not stated) | inactive |
| CC(=O)OCC(=O)[C@@]12OC3(CCCC3)OC1CC1C3CCC4=CC(=O)C=C[C@@]4(C)[C@]3(F)C(O)C[C@]12C (some centres not stated) | inactive |
| CCC1OC(=O)CC(O)C(C)[C@@H](O[C@@H]2OC(C)[C@H](O[C@@H]3C[C@@](C)(O)C(O)C(C)O3)C(N(C)C)C2O)[C@H](CC=O)CC(C)C(=O)/C=C/C(C)=C/[C@@H]1COC1OC(C)C(O)C(OC)[C@@H]1OC (some centres not stated) | inactive |
| C=Cc1c(C)/c2[n-]/c1=C\c1[n-]c(c(CC)c1C)/C=c1\[n-]c3c(c1C)C(=O)C(C(=O)[O-])C=3c1[n-]c(c(C)c1CCC(=O)[O-])\C=2.[Cu].[Na+].[Na+] (configuration not stated) | inactive |
| CCC(=O)O[C@@]1(C(=O)CCl)C(C)CC2C3CCC4=CC(=O)C=C[C@@]4(C)[C@]3(F)C(O)C[C@]21C (some centres not stated) | inactive |
| CC(=O)[C@]1(O)CCC2C3C=C(Cl)C4=CC(=O)C5CC5[C@@]4(C)C3CC[C@]21C (some centres not stated) | inactive |
| CO[C@]12C(COC(N)=O)C3=C(C(=O)C(C)=C(N)C3=O)N1CC1NC12 (some centres not stated) | inactive |
| COC1OC(CO)C(OC2OC(C(=O)O)C(OC3OC(COS(=O)(=O)O)C(OC4OC(C(=O)O)C(OC5OC(CO)C(OC6OC(C(=O)O)C(OC7OC(COS(=O)(=O)O)C(OC8OC(C(=O)O)=C[C@H](O)C8OS(=O)(=O)O)C(O)C7NC(C)=O)[C@@H](O)C6O)C(O)C5NC(C)=O)[C@@H](O)C4O)C(O)C3NC(C)=O)[C@@H](O)C2O)C(O)C1NC(C)=O (some centres not stated) | inactive |
| C[C@@]12C=CC(=O)C=C1CCC1C3CC(O)[C@@](O)(C(=O)CO)[C@]3(C)CC(O)[C@]12F (some centres not stated) | inactive |
| CCC1OC(=O)C(C)[C@@H](O[C@H]2C[C@@](C)(OC)C(O)C(C)O2)C(C)[C@@H](O[C@@H]2OC(C)CC(N(C)C)C2O)[C@@](C)(O)CC(C)C(=O)[C@@H](C)C(O)[C@]1(C)O (some centres not stated) | inactive |
| CC1C2CCC3C4CC=C5CC(N(C)C)CC[C@@]5(C)C4CC[C@@]32CN1C (some centres not stated) | inactive |
| COC1CC(O[C@H]2/C(C)=C/CC3CC(C[C@]4(CCC(C)C(C5CCCCC5)O4)O3)OC(=O)[C@H]3C=C(C)/C(=N/O)C4OC/C(=C\C=C\[C@@H]2C)[C@@]43O)OC(C)C1O (some centres not stated) | inactive |
| C#C[C@]1(O)CCC2C3CCC4=CC(=O)CCC4C3CC[C@@]21C (some centres not stated) | inactive |
| CCC(C)C(=O)OC1CC(O)C=C2C=CC(C)C(CCC(O)CC(O)CC(=O)O)C21 (configuration not stated) | inactive |
| OCC1OC(n2cnc3c(=S)nc[nH]c32)C(O)C1O (configuration not stated) | 3.16 µM (active) |
